The panel holds about 83,000 compounds, 20% with a hit somewhere; the sample as a whole holds those more often.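 Cell lines were cultured in 96-well plates, exposed to a single compound concentration, and assessed for percent growth 48 hours later.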 Values without a mark were called inactive. The source made the active and inactive calls. How the source made its calls: active means growth percent below 10; inactive means the rest.
Key:
Experiment in all cases: NCI-60 one-dose screen, 48 h (100 = growth as untreated, 0 = no growth, -100 = all killed)
Settings in all cases: 10 µM unless noted
[1] = tested on: HCT-15 colon
[2] = tested on: HT29 colon
[3] = tested on: SNB-75 CNS
[4] = tested on: SNB-19 CNS
[5] = tested on: U251 CNS
[6] = tested on: SK-MEL-5 melanoma
[7] = tested on: UACC-62 melanoma
[8] = tested on: LOX IMVI melanoma
[9] = tested on: SK-MEL-28 melanoma
[10] = tested on: SK-MEL-2 melanoma
[11] = tested on: EKVX NSCLC
[12] = tested on: SN12C renal
[13] = tested on: UO-31 renal
[14] = tested on: TK-10 renal
[15] = tested on: ACHN renal
[16] = tested on: CAKI-1 renal
[17] = tested on: A498 renal
[18] = tested on: CCRF-CEM leukemia
[19] = tested on: MOLT-4 leukemia

Structure (SMILES): COc1ccc(NC(=O)c2ccc(Nc3ncnc4c3cnn4-c3cccc(F)c3)cc2)cc1
- growth [1]: 102%
- growth [2]: 104%
- growth [3]: 93.9%
- growth [4]: 94.7%
- growth [5]: 103%
- growth [6]: 98.4%
- growth [7]: 94.8%
- growth [8]: 96%
- growth [9]: 113%
- growth [10]: 104%
- growth [11]: 101%
- growth [12]: 95.7%
- growth [13]: 88.6%
- growth [14]: 103%
- growth [15]: 99.6%
- growth [16]: 90.8%
- growth [17]: 57.3%
- growth [18]: 97.2%
- growth [19]: 100%

Structure (SMILES): O=C(OCc1ccc2c(Cl)cc(Cl)c(O)c2n1)N1CCN(C(=O)c2cc3ccccc3[nH]2)CC1
- growth [1]: 22.2%
- growth [2]: 59.3%
- growth [3]: 36.3%
- growth [4]: 24.5%
- growth [5]: 13.6%
- growth [6]: 25.1%
- growth [7]: -2.56% (active)
- growth [8]: 24.6%
- growth [9]: 39.2%
- growth [10]: 27.2%
- growth [11]: 23.5%
- growth [12]: 28.1%
- growth [13]: 4.4% (active)
- growth [14]: 42.6%
- growth [15]: 11.6%
- growth [16]: 17.1%
- growth [17]: 14.2%
- growth [18]: 21%
- growth [19]: 20.5%

Structure (SMILES): CCOC(=O)c1c(NC(=O)c2ccccc2)sc2c3c(ccc12)OCN(C)C3
- growth [1]: -48.4% (active)
- growth [2]: -20.3% (active)
- growth [3]: 79.3%
- growth [4]: 8.15% (active)
- growth [5]: -13% (active)
- growth [6]: -40.3% (active)
- growth [7]: -71.2% (active)
- growth [8]: -90.8% (active)
- growth [9]: -92.2% (active)
- growth [10]: -34.4% (active)
- growth [11]: 26.3%
- growth [12]: 20.4%
- growth [13]: -75.6% (active)
- growth [14]: 68.5%
- growth [15]: -68.7% (active)
- growth [16]: -42% (active)
- growth [17]: 46.5%
- growth [18]: -0.327% (active)
- growth [19]: -33% (active)

Structure (SMILES): Cc1nc2ccccc2c(/C=C/c2ccc(F)cc2)c1C(=O)/C=C/c1ccccc1
- growth [1]: -4.2% (active)
- growth [2]: 3.31% (active)
- growth [3]: 12.1%
- growth [4]: 38.2%
- growth [5]: -7.24% (active)
- growth [6]: 27.4%
- growth [7]: 26.1%
- growth [8]: -82.5% (active)
- growth [9]: 19.4%
- growth [10]: 14.2%
- growth [11]: 38.2%
- growth [12]: 22.2%
- growth [13]: 27.4%
- growth [14]: 23.2%
- growth [16]: 24.7%
- growth [17]: 55.5%
- growth [19]: 4.66% (active)

Structure (SMILES): O=C(N/N=C/c1ccc(Cl)cc1)c1ccc(NC(=O)c2ccccn2)cc1
- growth [1]: 62.8%
- growth [2]: 71.8%
- growth [3]: -16% (active)
- growth [4]: 64.9%
- growth [5]: 18.3%
- growth [6]: 39.7%
- growth [7]: 62%
- growth [8]: 54%
- growth [9]: 52.1%
- growth [10]: 78.7%
- growth [11]: 68.2%
- growth [12]: 38.2%
- growth [13]: 0.719% (active)
- growth [14]: 47.3%
- growth [15]: -0.994% (active)
- growth [16]: 41.2%
- growth [17]: 81.2%
- growth [19]: 79.5%

Structure (SMILES): CN(C)CCC(=O)C1CC1
- growth [1]: 106%
- growth [2]: 99.3%
- growth [3]: 102%
- growth [4]: 96%
- growth [5]: 102%
- growth [6]: 106%
- growth [7]: 99.2%
- growth [8]: 99%
- growth [9]: 107%
- growth [10]: 111%
- growth [11]: 111%
- growth [12]: 98.9%
- growth [13]: 75.9%
- growth [14]: 113%
- growth [15]: 103%
- growth [16]: 102%
- growth [17]: 106%
- growth [18]: 103%
- growth [19]: 96.9%

Structure (SMILES): N#Cc1ccccc1-c1ccc(CN2C(=O)S/C(=C\c3ccc(Br)cc3)C2=O)cc1
- growth [1]: 98.7%
- growth [2]: 104%
- growth [3]: 82.8%
- growth [4]: 93.5%
- growth [5]: 96.4%
- growth [6]: 98.7%
- growth [7]: 88.7%
- growth [8]: 101%
- growth [9]: 108%
- growth [10]: 102%
- growth [11]: 87.8%
- growth [12]: 91.6%
- growth [13]: 91%
- growth [14]: 110%
- growth [15]: 104%
- growth [16]: 85.4%
- growth [17]: 107%
- growth [19]: 106%

Structure (SMILES): O=C1C(Cl)=C(Nc2ccccc2)C(=O)c2ccccc21
- growth [1]: -78.2% (active)
- growth [2]: -75.1% (active)
- growth [3]: 97.8%
- growth [4]: 54.2%
- growth [5]: -41.8% (active)
- growth [6]: -85.3% (active)
- growth [7]: -49.8% (active)
- growth [8]: -85.5% (active)
- growth [9]: -91.9% (active)
- growth [10]: -65.9% (active)
- growth [11]: -91.9% (active)
- growth [12]: -73.5% (active)
- growth [13]: -42.5% (active)
- growth [14]: 172%
- growth [15]: -86.5% (active)
- growth [16]: -83.6% (active)
- growth [17]: 46.9%
- growth [18]: -10.5% (active)
